We go through 8 compounds from PubChem BioAssay (NCI).

The panel holds about 83,000 compounds, 20% with a hit somewhere; the sample as a whole holds those more often.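 Method: cells in 96-well plates; compound added at one concentration; 48 h incubation; percent growth measured; values under 10 scored active.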 Values without a mark were called inactive. Activity calls are given as the source filed them.

Some test systems named below: NCI-H23 lung; NCI-H226 lung; NCI-H322M lung; HOP-62 NSCLC; NCI-H460 lung; NCI-H522 lung; A549/ATCC NSCLC; 786-0 renal; COLO 205 colon; DU-145 prostate; K-562 leukemia; MALME-3M melanoma; MDA-MB-231 breast; RXF 393 renal; SF-268 CNS; SF-295 CNS; SF-539 CNS; UACC-257 melanoma; M14 melanoma; HOP-92 NSCLC.
Holding throughout (experiment): NCI-60 one-dose screen, 48 h (100 = growth as untreated, 0 = no growth, -100 = all killed)
What all share (settings): 10 µM unless noted

On to `COc1ccc(/C=C/C=C\C(=O)c2ccc(-n3ccnc3)cc2)cc1`, for which the growth is 94.1% in the test with NCI-H23 lung; 84.3% in the test with NCI-H226 lung; 101% with NCI-H322M lung; 101% with HOP-62 NSCLC; 92.7% in the test with NCI-H460 lung; 85.3% with NCI-H522 lung. In addition, the growth is 81.9% with A549/ATCC NSCLC; -0.616% (active) in the test on 786-0 renal; 101% in the test on COLO 205 colon; 98% with DU-145 prostate; 66.2% in the test on K-562 leukemia; 92.8% in the test on MALME-3M melanoma. Besides, the growth was 94% with MDA-MB-231 breast; 92.7% in the test with RXF 393 renal; 96.2% in the test on SF-268 CNS; 99.7% with SF-295 CNS; 97.9% with SF-539 CNS; 93.1% in the test with UACC-257 melanoma. Also, the growth in the test on M14 melanoma was 21.3%.
Turning to `CCOC(=O)COc1ccc2c(c1)O/C(=C\c1ccc(O)cc1)C2=O`, the growth in the test on NCI-H23 lung was 104%; in the test on NCI-H226 lung, 97.7%; in the test on NCI-H322M lung, 99.7%; in the test on HOP-62 NSCLC it was 104%; in the test on NCI-H460 lung, 104%; in the test on NCI-H522 lung, 97%. The growth in the test with A549/ATCC NSCLC was 108%; in the test with 786-0 renal it was 112%; with COLO 205 colon it was 115%; in the test with DU-145 prostate, 106%; in the test on K-562 leukemia it was 106%; in the test on MALME-3M melanoma it was 102%. The growth in the test with MDA-MB-231 breast is 117%; in the test on RXF 393 renal it was 114%; in the test on SF-268 CNS, 94.2%; in the test with SF-295 CNS, 101%; with SF-539 CNS it was 102%; with UACC-257 melanoma, 105%. Also, the growth in the test on M14 melanoma is 103%.
Regarding `CCOc1cc(NC(=O)c2ccccc2)c(OCC)cc1N`, the growth in the test with NCI-H23 lung is 102%; in the test with NCI-H226 lung, 106%; in the test with NCI-H322M lung, 141%; with HOP-62 NSCLC it was 102%; with NCI-H460 lung, 114%; in the test with NCI-H522 lung, 98.3%. The growth was 115% in the test with A549/ATCC NSCLC; 110% in the test on 786-0 renal; 116% with COLO 205 colon; 110% in the test with DU-145 prostate; 113% in the test with K-562 leukemia; 147% in the test with MALME-3M melanoma. Moreover, the growth in the test with MDA-MB-231 breast was 104%; in the test with RXF 393 renal, 117%; with SF-268 CNS, 106%; in the test on SF-295 CNS, 121%; in the test on SF-539 CNS it was 112%; with UACC-257 melanoma it was 118%.
As to `C#C[C@]1(O)CC[C@H]2[C@@H]3CC=C4c5nc(Nc6ncccn6)sc5CC[C@]4(C)[C@H]3CC[C@@]21C`, the growth is 77.8% with NCI-H23 lung; 68.8% with NCI-H226 lung; 74.3% with NCI-H322M lung; 38.3% in the test with HOP-62 NSCLC; 31.2% in the test with NCI-H460 lung; 81% in the test with NCI-H522 lung. Further, the growth in the test with A549/ATCC NSCLC is 43.4%; in the test with 786-0 renal it was -45.2% (active); with COLO 205 colon, 92.4%; with DU-145 prostate it was 61.1%; in the test on K-562 leukemia, 33.8%; with MALME-3M melanoma it was 47.6%. For the same compound, the growth in the test on MDA-MB-231 breast was 34.2%; in the test with RXF 393 renal, -59.1% (active); in the test with SF-268 CNS it was 29.5%; in the test on SF-295 CNS it was -66.2% (active); in the test on SF-539 CNS, -50.1% (active); in the test on UACC-257 melanoma, -16% (active). In the test on M14 melanoma, the growth was 43.8%.
`COc1ccc(/C=C(/C2=NCCN2)n2ccc3ccccc32)cc1`: the growth in the test on NCI-H23 lung is 100%; in the test with NCI-H226 lung it was 81.5%; in the test on NCI-H322M lung, 92%; with HOP-62 NSCLC, 97.1%; in the test with NCI-H460 lung, 93.1%; in the test on NCI-H522 lung, 85.9%. Further, the growth was 99.8% in the test on A549/ATCC NSCLC; 88.8% in the test on 786-0 renal; 83.9% with COLO 205 colon; 96.2% in the test with DU-145 prostate; 84.3% with K-562 leukemia; 87% in the test with MALME-3M melanoma. Further, the growth with MDA-MB-231 breast was 89.5%; in the test on RXF 393 renal, 77.9%; with SF-268 CNS it was 79.3%; with SF-295 CNS, 85.8%; with SF-539 CNS, 92.7%; in the test with UACC-257 melanoma it was 94.3%. Further, the growth in the test on M14 melanoma was 86.2%.
For `O=S(=O)(NCCNc1nccc(-c2c(-c3cccc(F)c3)nc3occn23)n1)c1ccc(C(F)(F)F)cc1`, the growth is 98.5% in the test with NCI-H23 lung; 84.2% in the test on NCI-H226 lung; 89.3% with NCI-H322M lung; 85.1% in the test with HOP-62 NSCLC; 98.9% in the test with NCI-H460 lung; 74.4% in the test with NCI-H522 lung. Besides, the growth is 70% in the test with A549/ATCC NSCLC; 78.7% in the test on 786-0 renal; 96% with COLO 205 colon; 87.9% in the test with DU-145 prostate; 69.8% with K-562 leukemia; 86.2% in the test with MALME-3M melanoma. Moreover, the growth with MDA-MB-231 breast is 86.9%; with RXF 393 renal it was 67.9%; with SF-268 CNS, 70.4%; in the test with SF-295 CNS it was 110%; with SF-539 CNS it was 109%; in the test with UACC-257 melanoma, 104%. Also, the growth in the test with M14 melanoma was 95.4%.
With `C#CCNC(=O)CC[C@]1(C)[C@H]2CC[C@@H]3[C@@H]([C@@](C)(O)CCC=C(C)C)CC[C@@]3(C)[C@]2(C)CC[C@H]1C(=C)C`, the growth in the test on NCI-H23 lung was 16.3% [100 µM]; in the test with NCI-H226 lung, 51.5% [100 µM]; in the test with NCI-H322M lung, 75.7% [100 µM]; with HOP-62 NSCLC, 51.5% [100 µM]; in the test on NCI-H460 lung, 33.7% [100 µM]; with NCI-H522 lung, -73.1% [100 µM] (active). The growth with A549/ATCC NSCLC is 37.7% [100 µM]; with 786-0 renal, -67.9% [100 µM] (active); in the test with COLO 205 colon, 42.7% [100 µM]; in the test on DU-145 prostate it was 52.7% [100 µM]; in the test on K-562 leukemia, 5.99% [100 µM] (active); with MALME-3M melanoma, -73.6% [100 µM] (active). Moreover, the growth with MDA-MB-231 breast was -24.5% [100 µM] (active); in the test on RXF 393 renal, 30.6% [100 µM]; in the test with SF-268 CNS it was -28.8% [100 µM] (active); with SF-295 CNS, 49% [100 µM]; in the test with SF-539 CNS, -81% [100 µM] (active); in the test with UACC-257 melanoma, 61.5% [100 µM]. In addition, the growth in the test on M14 melanoma was 53.1% [100 µM].
For `C=CCCCCCCCCC(=O)OC(C)C`, the growth is 102% in the test on NCI-H226 lung; 94% in the test on NCI-H322M lung; 97.5% in the test on HOP-62 NSCLC; 100% in the test on NCI-H460 lung; 82.3% with HOP-92 NSCLC; 91.7% with NCI-H522 lung. Also, the growth with A549/ATCC NSCLC was 99.2%; with 786-0 renal it was 104%; in the test with COLO 205 colon, 105%; in the test on DU-145 prostate, 101%; in the test with K-562 leukemia, 107%; with MALME-3M melanoma, 78.9%. The growth with MDA-MB-231 breast was 97.4%; with RXF 393 renal it was 93.2%; in the test with SF-268 CNS, 96.9%; with SF-295 CNS, 98.8%; with SF-539 CNS it was 104%; with UACC-257 melanoma it was 94.9%.
